According to PubChem BioAssay (NCATS):
Results filed as inconclusive are left out. A call without a number means that no potency is given here. A number with no mark means an inactive call. Activity calls are given as the source filed them. Calls come from the whole dose curve; as a rule, active = well fitted curve in the direction sought with a large enough effect; inconclusive = small, poorly fitted or top-dose-only effect, or another doubt; inactive = no such curve, though single readings can be large; an effect the other way counts as inactive or inconclusive.

Legend:
[1] = target: Rap guanine nucleotide exchange factor 3 (Homo sapiens) (UniProt O95398); experiment: Confirmatory qHTS for antagonist of cAMP-regulated guanine nucleotide exchange factor 3 (EPAC1) (AID 1645880); note: nearly all actives have a fitted effect of over 55% in size; note: potency is the fitted concentration of half-maximal effect
Chain of Rap guanine nucleotide exchange factor 3 (Homo sapiens) (O95398 whole entry, looked up): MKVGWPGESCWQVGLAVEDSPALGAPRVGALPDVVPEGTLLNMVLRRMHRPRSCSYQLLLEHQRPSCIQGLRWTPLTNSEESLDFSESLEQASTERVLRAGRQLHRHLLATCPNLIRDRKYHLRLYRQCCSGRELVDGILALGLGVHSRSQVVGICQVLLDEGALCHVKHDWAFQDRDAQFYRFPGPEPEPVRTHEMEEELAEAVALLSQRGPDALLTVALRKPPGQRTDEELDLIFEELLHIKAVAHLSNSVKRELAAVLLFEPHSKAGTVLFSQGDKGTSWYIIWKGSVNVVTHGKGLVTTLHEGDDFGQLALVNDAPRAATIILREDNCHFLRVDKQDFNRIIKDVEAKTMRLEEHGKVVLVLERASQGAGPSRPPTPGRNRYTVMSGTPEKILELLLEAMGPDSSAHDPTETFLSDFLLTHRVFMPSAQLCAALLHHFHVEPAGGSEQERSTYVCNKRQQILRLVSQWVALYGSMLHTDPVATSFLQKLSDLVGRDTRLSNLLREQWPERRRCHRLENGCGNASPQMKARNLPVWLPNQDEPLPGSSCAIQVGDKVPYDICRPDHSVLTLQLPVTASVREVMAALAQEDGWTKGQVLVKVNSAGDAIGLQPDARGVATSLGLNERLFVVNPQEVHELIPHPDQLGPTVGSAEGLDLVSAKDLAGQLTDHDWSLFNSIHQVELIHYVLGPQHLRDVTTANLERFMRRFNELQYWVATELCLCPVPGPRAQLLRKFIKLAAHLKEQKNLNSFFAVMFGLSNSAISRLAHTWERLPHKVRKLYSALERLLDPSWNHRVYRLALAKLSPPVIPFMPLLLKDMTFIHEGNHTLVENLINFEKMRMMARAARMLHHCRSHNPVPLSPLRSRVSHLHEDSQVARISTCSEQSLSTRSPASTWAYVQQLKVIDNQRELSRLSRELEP
In short: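 Released BODIPY-GDP fluoresces less than Rap1-bound BODIPY-GDP; the signal is followed at 480/540 nm at 5-min intervals over 30 min, after 5 min at room temperature. Reactions contain 100 nM EPAC1, 250 nM RAP1B-BODIPY-GDP and 50 uM GDP; results are normalized to ATA and DMSO.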

[2] = target: Rap guanine nucleotide exchange factor 3 (Homo sapiens) (UniProt O95398); experiment: Confirmatory qHTS for agonist of cAMP-regulated guanine nucleotide exchange factor 3 (EPAC1) (AID 1645881);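 note: EPAC1 catalysed release of BODIPY-GDP from Rap1B seen as fluorescence loss; nearly all actives have a fitted effect of over 75% in size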
[3] = target: Rap guanine nucleotide exchange factor 4 (Homo sapiens) (UniProt Q8WZA2); experiment: Confirmatory qHTS for agonist of cAMP-regulated guanine nucleotide exchange factor 4 (EPAC2) (AID 1645884);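 note: nucleotide exchange releases bodipy-GDP from Rap1 and this lowers its fluorescence; nearly all actives have a fitted effect of over 65% in size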
Chain of Rap guanine nucleotide exchange factor 4 (Homo sapiens) (Q8WZA2 whole entry, looked up): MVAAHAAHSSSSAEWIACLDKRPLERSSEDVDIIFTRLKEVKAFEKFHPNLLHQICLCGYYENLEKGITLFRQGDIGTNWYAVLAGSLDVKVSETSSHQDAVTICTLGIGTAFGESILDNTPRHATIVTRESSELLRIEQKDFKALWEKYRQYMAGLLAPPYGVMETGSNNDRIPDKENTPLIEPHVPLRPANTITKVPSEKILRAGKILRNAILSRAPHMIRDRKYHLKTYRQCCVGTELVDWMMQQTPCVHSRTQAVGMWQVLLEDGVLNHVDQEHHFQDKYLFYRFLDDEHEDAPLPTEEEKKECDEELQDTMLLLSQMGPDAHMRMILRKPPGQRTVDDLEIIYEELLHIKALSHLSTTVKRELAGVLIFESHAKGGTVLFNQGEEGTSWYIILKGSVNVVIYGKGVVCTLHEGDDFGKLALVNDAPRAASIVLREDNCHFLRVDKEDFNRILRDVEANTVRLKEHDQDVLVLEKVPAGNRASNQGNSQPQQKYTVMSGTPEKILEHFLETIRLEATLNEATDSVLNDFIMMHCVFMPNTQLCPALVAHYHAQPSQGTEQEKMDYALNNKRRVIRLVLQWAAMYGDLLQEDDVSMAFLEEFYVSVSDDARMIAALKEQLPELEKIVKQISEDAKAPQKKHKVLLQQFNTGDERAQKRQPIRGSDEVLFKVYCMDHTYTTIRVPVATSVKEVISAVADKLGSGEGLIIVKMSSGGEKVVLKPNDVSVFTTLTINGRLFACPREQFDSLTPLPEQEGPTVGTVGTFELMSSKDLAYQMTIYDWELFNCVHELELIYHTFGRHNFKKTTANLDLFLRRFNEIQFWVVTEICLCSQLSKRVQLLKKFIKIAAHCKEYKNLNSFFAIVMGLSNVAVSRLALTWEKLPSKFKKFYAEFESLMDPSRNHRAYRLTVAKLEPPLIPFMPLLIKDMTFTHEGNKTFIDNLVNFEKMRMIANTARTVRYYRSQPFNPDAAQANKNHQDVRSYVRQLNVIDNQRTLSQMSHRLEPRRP

[4] = target: Rap guanine nucleotide exchange factor 4 (Homo sapiens) (UniProt Q8WZA2); experiment: Confirmatory qHTS for antagonist of cAMP-regulated guanine nucleotide exchange factor 4 (EPAC2) (AID 1645885); note: nearly all actives have a fitted effect of over 25% in size; note: potency is the fitted concentration of half-maximal effect
[5] = target: Rap guanine nucleotide exchange factor 3 (Homo sapiens) (UniProt O95398); experiment: Counterscreen qHTS for antagonist of cAMP-regulated guanine nucleotide exchange factor 3 (EPAC1) (AID 1645888)
In short: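 Rap1B–BODIPY-GDP (250 nM) with 50 uM GDP; compounds pin-transferred to 9.74 nM–152 uM final (activator) or from 7.32 nM upwards (inhibitor). Fluorescence Ex/Em 480/540 nm read at 5 and 30 min, then after adding cAMP or buffer, at room temperature.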

For `Cc1ccc2c(c1)c1c3n2CCN(C(=O)C2CC2)C3CCC1` (stereo not given), the Potency [1] was “inactive”, the Potency [2] was “inactive” and the Potency [3] was “inactive”. For the same compound, the Potency [4] was 75.7 µM (active) and the Potency [5] was “inactive”.

`COc1ccc(-c2nc3n(c(=O)c2C#N)CCS3)cc1` was tested, and the Potency [1] was “inactive”, the Potency [2] was “inactive” and the activation [3] was 4.85% [at 17.1 µM, percent relative to cAMP agonist control]. For the same compound, the Potency [4] was “inactive” and the activity change, negative = inhibition [5] was -1.96% [at 30.8 µM].

In the case of `O=C(Nc1ccccn1)c1cccc(S(=O)(=O)N2CCc3ccccc3C2)c1`, the Potency [1] is reported as “inactive”, the Potency [2] is reported as “inactive” and the Potency [3] is reported as “inactive”. The Potency [4] was “inactive” and the Potency [5] was “inactive”.

`CCCCN1C(=O)C(CC(=O)NC2CCCCC2)CC(C(=O)N2CCCCCC2)=C1C` (stereo not given) was tested, and the Potency [1] was “inactive”, the Potency [2] was “inactive” and the activation [3] was 8.48% [at 17.1 µM, percent relative to cAMP agonist control]. The Potency [4] was “inactive” and the activity change, negative = inhibition [5] was -2.29% [at 30.8 µM].

`CC(C)Cn1c(N)c(C(=O)NCC2CCCO2)c2nc3ccccc3nc21` (stereo not given) was tested, and the Potency [1] was 21.3 µM (active), the Potency [2] was “inactive” and the Potency [3] was “inactive”. For the same compound, the Potency [4] was “inactive” and the Potency [5] was “inactive”.

With `COc1cc(OC)c(NC(=O)N2CCC(CN3CCOCC3)CC2)cc1Cl` the Potency [1] was “inactive”, the Potency [2] was “inactive” and the Potency [3] was “inactive”. For the same compound, the Potency [4] was “inactive” and the Potency [5] was “inactive”.

In the case of `CCOc1ccc(N2CC(c3nc4ccccc4n3Cc3cccc(Cl)c3)CC2=O)cc1` (stereo not given), the Potency [1] is reported as “inactive”, the Potency [2] is reported as “inactive” and the Potency [3] is reported as “inactive”. For the same compound, the Potency [4] was “inactive” and the Potency [5] was “inactive”.

For `COc1cccc(CNC(=O)CCC(=O)N2CC(C)Sc3ccccc32)c1` (stereo not given), the Potency [1] was “inactive”, the Potency [2] was “inactive” and the Potency [3] was “inactive”. For the same compound, the Potency [4] was “inactive” and the Potency [5] was “inactive”.

With `CNC[C@H]1Oc2ccc(NC(=O)Nc3ccccc3)cc2CC(=O)N([C@H](C)CO)C[C@H]1C` the Potency [1] was “inactive”, the Potency [2] was “inactive” and the Potency [3] was “inactive”. The Potency [4] was “inactive” and the Potency [5] was “inactive”.

For `Cc1cccc(-n2nc(C)c(C(=O)Nc3cc(C)ccc3C)c2-n2cccc2)c1`, the Potency [1] was “inactive”, the Potency [2] was “inactive” and the Potency [3] was “inactive”. The Potency [4] was “inactive” and the Potency [5] was “inactive”.

In the case of `NC(=O)COC(=O)c1ccc(Cl)c(S(=O)(=O)N(Cc2ccccc2)c2ccc(Cl)cc2)c1`, the Potency [1] is reported as “inactive”, the Potency [2] is reported as “inactive” and the activation [3] is reported as 4.76% [at 17.1 µM, percent relative to cAMP agonist control]. For the same compound, the Potency [4] was “inactive” and the activity change, negative = inhibition [5] was -4.28% [at 30.8 µM].

For `COC(=O)c1cc2oc(C)cc2n1Cc1c(C)cc(C)cc1C`, the Potency [1] was “inactive”, the Potency [2] was “inactive” and the Potency [3] was “inactive”. The Potency [4] was “inactive” and the Potency [5] was “inactive”.

In the case of `CCN(CC)CCn1c2c(c(SCC(=O)Nc3nc4ccccc4s3)nc1=O)CCCC2`, the Potency [1] is reported as “inactive”, the Potency [2] is reported as “inactive” and the Potency [3] is reported as “inactive”. The Potency [4] was “inactive” and the Potency [5] was “inactive”.

With `Cc1ccccc1OCCC(=O)OCC(=O)NC1CCCCC1` the Potency [1] was “inactive”, the Potency [2] was “inactive” and the activation [3] was 3.43% [at 17.1 µM, percent relative to cAMP agonist control]. For the same compound, the Potency [4] was “inactive” and the activity change, negative = inhibition [5] was 6.94% [at 30.8 µM].

With `Cc1ccc(C)c(S(=O)(=O)/N=C2\C=C(NS(=O)(=O)c3ccccc3)C(=O)c3ccccc32)c1` the Potency [1] was 22.4 µM (active), the Potency [2] was “inactive” and the activation [3] was 3.6% [at 17.1 µM, percent relative to cAMP agonist control]. The Potency [4] was “inactive” and the activity change, negative = inhibition [5] was -11.3% [at 30.8 µM].

`COc1ccc2cc3[n+](cc2c1O)CCc1cc2c(cc1-3)OCO2` was tested, and the Potency [1] was 19 µM (active), the Potency [2] was “inactive” and the Potency [3] was “inactive”. The Potency [4] was “inactive” and the Potency [5] was “inactive”.

With `CN(C(=O)CSc1nc(-c2ccc(C(C)(C)C)cc2)c(C#N)c(=O)[nH]1)C1CCCCC1` the Potency [1] was 42.6 µM (active), the Potency [2] was “inactive” and the Potency [3] was “inactive”. The Potency [4] was “inactive” and the Potency [5] was “inactive”.

For `CC1CC(C)CN(C(=O)COC(=O)CNC(=O)C23CC4CC(CC(C4)C2)C3)C1` (stereo not given), the Potency [1] was “inactive”, the Potency [2] was “inactive” and the Potency [3] was “inactive”. The Potency [4] was “inactive” and the Potency [5] was “inactive”.

For `CSc1nc(N2CCOCC2)c2c3c(sc2n1)CCC3`, the Potency [1] was “inactive”, the Potency [2] was “inactive” and the Potency [3] was “inactive”. For the same compound, the Potency [4] was “inactive” and the Potency [5] was “inactive”.

In the case of `Fc1ccc(-c2noc3ncnc(N4CCN(c5ccccc5)CC4)c23)cc1`, the Potency [1] is reported as “inactive”, the Potency [2] is reported as “inactive” and the Potency [3] is reported as “inactive”. The Potency [4] was “inactive” and the Potency [5] was “inactive”.

With `COc1cccc(CN2C(=O)C3(SCC(=O)N3c3ccc(F)cc3)c3ccccc32)c1` (stereo not given) the Potency [1] was “inactive”, the Potency [2] was “inactive” and the Potency [3] was “inactive”. The Potency [4] was “inactive” and the Potency [5] was “inactive”.

In the case of `COc1cc(/C=C(/C#N)c2nc(-c3cc4ccccc4oc3=O)cs2)ccc1O`, the Potency [1] is reported as “inactive”, the Potency [2] is reported as “inactive” and the Potency [3] is reported as “inactive”. For the same compound, the outcome [4] was “inactive [at 12.7 µM]” and the Potency [5] was “inactive”.

With `COc1ccc2oc(C(=O)N(C)CCOc3ccc(Cl)cc3)c(C)c2c1` the Potency [1] was “inactive”, the Potency [2] was “inactive” and the activation [3] was 7.19% [at 17.1 µM, percent relative to cAMP agonist control]. The Potency [4] was “inactive” and the activity change, negative = inhibition [5] was -14.2% [at 30.8 µM].

In the case of `Cc1ccc2oc(=O)c3cnn(CC(=O)NCCCOC(C)C)c3c2c1`, the Potency [1] is reported as “inactive”, the Potency [2] is reported as “inactive” and the Potency [3] is reported as “inactive”. The Potency [4] was “inactive” and the Potency [5] was “inactive”.

In the case of `O=c1cc(CSc2ccccc2)nc(-c2ccncc2)[nH]1`, the Potency [1] is reported as “inactive”, the Potency [2] is reported as “inactive” and the Potency [3] is reported as “inactive”. For the same compound, the Potency [4] was “inactive” and the Potency [5] was “inactive”.

For `COc1ccc(-n2ccn(Cc3ccccc3Cl)c(=O)c2=O)cc1OC`, the Potency [1] was “inactive”, the Potency [2] was “inactive” and the Potency [3] was “inactive”. For the same compound, the Potency [4] was “inactive” and the Potency [5] was “inactive”.

With `Cn1c(SCc2c(Cl)cccc2Cl)nnc1-c1ccc2nonc2c1` the Potency [1] was “inactive”, the Potency [2] was “inactive” and the activation [3] was 10.1% [at 17.1 µM, percent relative to cAMP agonist control]. For the same compound, the Potency [4] was “inactive” and the activity change, negative = inhibition [5] was -10.9% [at 30.8 µM].

In the case of `N#CC1(NC(=O)COC(=O)c2nc(Cl)c(Cl)c(N)c2Cl)CCCCC1`, the Potency [1] is reported as “inactive”, the Potency [2] is reported as “inactive” and the Potency [3] is reported as “inactive”. The Potency [4] was “inactive” and the Potency [5] was “inactive”.

In the case of `Cc1occc1-c1nnc(SCC(=O)Nc2c(F)cccc2F)n1C`, the Potency [1] is reported as “inactive”, the Potency [2] is reported as “inactive” and the Potency [3] is reported as “inactive”. The Potency [4] was “inactive” and the Potency [5] was “inactive”.

For `O=C(N/N=C/c1ccc(F)cc1)c1cc(-c2ccco2)nc2ccccc12`, the Potency [1] was 16.9 µM (active), the Potency [2] was “inactive” and the Potency [3] was “inactive”. For the same compound, the Potency [4] was “inactive” and the Potency [5] was “inactive”.

With `CCOC(=O)c1ccc(N2C(=O)c3n[nH]c(-c4ccco4)c3C2c2ccccc2OC)cc1` (stereo not given) the Potency [1] was 75.7 µM (active), the Potency [2] was “inactive” and the Potency [3] was “inactive”. The Potency [4] was “inactive” and the Potency [5] was “inactive”.
